Screening data deposited in PubChem BioAssay by National Center for Advancing Translational Sciences (NCATS).
Hits are enriched below; roughly 0.85% of the tested compounds scored in any of these assays.
GLS inhibitor – glutaminase GLS (human) inhibition; O94925; GLS enzymatic activity, qHTS titration; Potency, µM (series often up to 45.5 µM), for inactives: at the highest dose activity change, negative = inhibition, usual class: inhibitors; hit rate 0.21% among 410,000; also: potency is read from the fitted curve at half-maximal effect; % is scaled to controls: 0 for no effect and ±100 for the full control effect
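Assay buffer: 45 mM KH2PO4 pH 8.2, 0.02% Tween-20. hKGA acts on L-glutamine (1 mM solution added); product glutamate is reported by an oxidase/peroxidase Amplex Red coupling, with fluorescence taken at baseline and 30 min.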
GRP78 ERSR act – inducers of ER stress response in human glioma cells; U87-MG GRP78 promoter luciferase reporter, 16 h; Potency, µM, for inactives: at the top dose activation, most hits filed as activators; hit rate 0.02% among 420,000; AID 602332; also: potency is read from the fitted curve at half-maximal effect; series mostly up to about 76 µM; % of control where 0% means no effect; nearly all actives have a fitted effect of over 35% in size
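ERSR induction read as luciferase luminescence (Bright-Glo, 10 min at room temperature) in stably transfected human U87-MG glioma cells exposed to compounds for 16 h, using GRP78 as sensor.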
CCT modulator – modulators of cytosolic chaperonin (CCT/TRiC) activity; hit rate 0.3% among 360,000; AID 651819; activity change, % (test concentration not listed), hits read low; purified chaperonin ATPase assay, HTRF ADP detection, 30 min; in the data active = activity change below about -30%; also: % is scaled to controls: 0 for no effect and ±100 for the full control effect
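ATPase activity: ADP formed was measured by HTRF Transcreener (665/615 nm ratio) after 30 min at 37 deg C with 10 uM ATP. Compounds screened at one 76 uM concentration against 40 or 20 nM TRiC in Tris pH 7.4/KCl/MgCl2/DTT buffer.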
Mm-Cpn inhibitor – M. maripaludis TRiC chaperonin inhibition; purified Mm-Cpn ATPase, ADP Transcreener TR-FRET; Potency, µM (top dose mostly 76.9 µM), for inactives: at the highest dose activity, negative = inhibition, usual class: inhibitors; hit rate 0.031% among 330,000; AID 504842; also: potency is read from the fitted curve at half-maximal effect; % is scaled to controls: 0 for no effect and ±100 for the full control effect; nearly all actives have a fitted effect of over 80% in size
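Purified archaeal Mm-CPN (25nM final) preincubated 10 min at 37degC with compound, then 10uM ATP for 30 min at 37degC; ADP measured by HTRF Transcreener TR-FRET; buffer 30 mM TRIS pH 7.4, 100mM KCl, 5mM MgCl2, 1mM DTT.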
pAkt inh – blocks phosphorylation of Akt | Neuro2A IGF-stimulated pAkt S473 HTRF, 20 min; hits give low values | activity change, % for hits at 50 µM | hit rate 0.32% among 360,000 | AID 651550; in the data active = activity change below about -80%; inconclusive = mostly about -51% to -80%; also: % is scaled to controls: 0 for no effect and ±100 for the full control effect
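Single-point screen (50 µM final compound) in Neuro2A cells stimulated 20 min with 6 nM IGF at 37 deg C. After lysis, Ser473-phosphorylated Akt read by HTRF (ex 330 nm, em 615/665 nm) as the 665/615 ratio.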
IDH1 R132H inh – inhibitors of human mutant IDH1 R132H. O75874. IDH1-R132H enzyme, NADPH consumption, diaphorase/resazurin fluorescence. Potency, µM (highest dose often 76.6 µM), for the others: at the top dose activity change, negative = inhibition, actives largely listed as inhibitors. hit rate 0.093% among 390,000. AID 602179; also: potency is read from the fitted curve at half-maximal effect; % is scaled to controls: 0 for no effect and ±100 for the full control effect; nearly all actives have a fitted effect of over 65% in size
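IDH1-R132H (0.5 ug/mL) preincubated 30 min with compound, then NADPH (0.016 mM) and alpha-KG (2 mM) added; 80 min at RT, pH 7.5. Remaining NADPH coupled via diaphorase/resazurin to fluorescence (540/590 nm); concentration-response curves normalized to no-enzyme control.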
Numbers without * were called inactive; i = inactive; ? = inconclusive; nt = not tested or not shown; [ ] = dose if it differs, or a comment. Unless noted, calls follow the shape of the dose curve; as a rule, active = well fitted curve in the direction sought with a large enough effect; inconclusive = small, poorly fitted or top-dose-only effect, or another doubt; inactive = no such curve, though single readings can be large; an effect the other way counts as inactive or inconclusive.

SMILES	GLS inhibitor	GRP78 ERSR act	CCT modulator	Mm-Cpn inhibitor	pAkt inh	IDH1 R132H inh
CCN(CC)C(=O)[C@H]1C[C@H](CC(=O)NC(C)(C)C)C(=O)N2CCc3c([nH]c4cc(-c5ccco5)ccc34)[C@]12C	-22%	-4%	1	2%	i	0%[38.3 µM]
O=C1CCCC(O)=C1N=Nc1ccc(C(=O)O)cc1	11µM*	-6%	0	-4%	i	17%
O=C(O)C1Sc2[nH]c(=O)sc2C2c3ccc(O)cc3OC(=O)C12 (configuration not stated)	8.9µM*	-2%	-11	-3%[15.4 µM]	i	1%
O=C(Nc1ccc(F)cc1)C1COc2ccccc2O1 (configuration not stated)	-3%	8%	-3	0%	i	-8%
CC(=O)Nc1ccc(S(=O)(=O)Nc2ccc(Cc3ccncc3)cc2)cc1	6%	-1%	-1	0%	i	2%
Cc1cccc(C)c1NC(=O)c1c(C)oc2c1C1=NCCN1C=N2	-5%	-4%	nt	nt	nt	5%
O=C(NCCCNC(=O)c1c(F)cccc1F)c1c(F)cccc1F	-9%	-3%	-78*	-11%	i	1%
CC1Cc2ccccc2N1C(=O)CN1C(=O)CN(C)C(=O)c2ccccc21 (configuration not stated)	12%	-3%	-35*	2%	i	8%
Cc1nc(NCc2ccc3nsnc3c2)sc1-c1ccn(C)n1	nt	2%	nt	nt	nt	nt
CC(=O)Nc1nc(=S)ss1	-1%	-4%	0	-2%	i	7%
Cc1ccccc1NC(=O)CC(C)S(=O)(=O)c1ccc2c(c1)NC(=O)CO2 (configuration not stated)	6%	-1%	-63*	-2%	i	-3%
O=c1oc2cc(O)ccc2c2ccccc12	28%	-2%	-17	-24%	i	13%
COc1ccc2nc(N3CCC(C)CC3)c(C#N)cc2c1	?	10%	0	-2%	-103%*	4%
CN/C=C1\C(=O)C(C)(C)Oc2ccc3ccc(=O)oc3c21	3%	-2%	-2	0%	-93%*	2%
O=C(c1cccnc1)C1CCCN(Cc2ccc3c(c2)CN(C(=O)c2cnccn2)CCO3)C1 (configuration not stated)	nt	-4%	nt	nt	nt	nt
N#CCC(=O)Nc1ccc(C(=O)OCC(=O)c2ccc3c(c2)OCCO3)cc1	-15%	-1%	-1	?	i	-2%
CC(=O)CC/C=C(\C)CC/C=C(/C)CC/C=C(\C)CCC=C(C)C	0%	-2%	nt	nt	nt	nt
Nc1nonc1C(=O)N/N=C/c1cc2c(cc1Br)OCO2	-22%	7%	-31*	0%	i	19%
COc1ccc(CNC(=O)CNC(=O)c2ccc(Br)o2)cc1OC	8%	-3%	-107*	0%	i	-11%
COc1cccc(N(CC(=O)NC(C)c2ccccc2)S(C)(=O)=O)c1 (configuration not stated)	0%	-2%	-3	-1%	-119%*	4%
O=C(CN(Cc1ccco1)C(=O)CNS(=O)(=O)c1ccccc1)NCc1ccccc1	-4%	-3%	-1	1%	-120%*	1%
COc1ccc2[nH]c3c(NCCN(C(C)C)C(C)C)ncnc3c2c1	18%	-1%	-52*	-4%	i	0%
COCC(=O)Nc1cc(C(=O)N2CCN(C)C(c3ccccc3)C2)c2c(c1)nc(-c1ccncc1)n2C (configuration not stated)	nt	1%	nt	nt	nt	nt
COc1cccc(CNC(=O)c2c(OC)cc(=O)n3c2CCN(C(=O)c2ccoc2C)CC3)c1	nt	0%	nt	nt	nt	nt
CC(C)c1nc2sc3c(NCc4ccccc4)ncnc3c2c2c1COC(C)(C)C2	-4%	-6%	-1	-8%	?	2%
NC(=O)N/N=C/c1ccc([N+](=O)[O-])o1	-16%	-2%	-1	-2%	i	13%
Cc1cc(C)c2c(N)c(C(=O)Nc3ncc(C)s3)sc2n1	-11%	-17%	-2	-8%	-94%*	11%
CC(=O)c1ccc(-c2ccc3c4c(ccc3c2)OC(CNC(=O)[C@@H]2CCCN2C(C)=O)C4)s1 (some centres not stated)	nt	3%	nt	nt	nt	nt
Cc1c(C(=O)Nc2ccc(Cl)cc2)c2ccccn2c1C(=O)c1ccc(F)cc1	11%	-5%	-2	-3%	-110%*	0%
